This note sets out measurements from PubChem BioAssay AID720596 (The Scripps Research Institute Molecular Screening Center, 2013).

Screen size: about 370,000 compounds; about 1,600 (0.43%) were called active. The sample as a whole holds a higher share of actives than the screen did. A number with no mark means an inactive call. Cut-off read from the data, not from the text of the source: active = inhibition above about 24%; inactive = the rest.

In the assay the target is Major prion protein (Homo sapiens) (UniProt P04156). Kind of assay: inhibitors of human cell surface prion protein PrPC, primary screen, cell-based, TR-FRET (AID 720596). Note: 0% = median of the test wells and 100% = reference compound wells. The conditions noted are these: TR-FRET read-out, at 13.8 µM, stronger effect = higher value.
With `COc1ccc(-c2c(C)cc3oc(=O)cc(-c4ccccc4)c3c2C)cc1C=O`, the inhibition is 4.67%. On to `O=C(c1ccc(F)cc1)c1cn(Cc2ccc(F)cc2)c2cc3c(cc2c1=O)OCCO3`, for which the inhibition is 34.4% (active). The same measure for `CCCCCCCC(=O)NC(Nc1ccccc1OC)C(Cl)(Cl)Cl` (stereo not given): 1.28%; for `CCOC(=O)[C@]12CCCC=C1N(Cc1ccc(OC)cc1)C(=O)[C@@H]2CC(=O)NCc1cccs1`: 6.08%; for `CN(C)CCNC(=O)c1ccc(Cl)c2cc3ccccc3nc12`: 34.5% (active). With `CCN(C(=O)[C@@H](C1CC1)[C@@H](O)c1ccc2ccccc2c1)c1ccccc1`, the inhibition is -3.85%.

Turning to `COc1ccc(C(=O)Nc2nc(-c3ccc(S(=O)(=O)N4CCOCC4)cc3)cs2)cc1`, the inhibition is 27.2% (active).

As to `CN1/C(=C\C(=O)c2oc3ccccc3c2N)C(C)(C)c2ccccc21`, the inhibition was 51.8% (active). The figure for `CCCN(C(=O)CSc1nnc(N)s1)c1c(N)n(Cc2ccccc2)c(=O)[nH]c1=O` is -0.1%; for `Cc1cc2ccccc2n1CCNC(=O)COc1ccc2ccccc2c1` it is 45.2% (active); for `Cc1c(C(=O)NCCN(C)C)oc2ccc(S(=O)(=O)N3CCCC3)cc12` it is 1.49%. With `Cc1ccc(S(=O)(=O)NCC2CCC(C(=O)N3CCOCC3)CC2)cc1` (stereo not given), the inhibition is 9.49%. The figure for `O=C(/C=C/c1cnc2ccccc2n1)NC1CCCCCC1` is -28.9%.

For `O=C(Nc1cccn(Cc2ccccc2Cl)c1=O)NC1CCCCC1`, the inhibition is 24.9% (active). Turning to `Cc1ccc(C)c(NC(=O)CCS(=O)(=O)c2ccccc2)c1`, the inhibition was 4.81%.

Regarding `CCN(CC(=O)NCc1ccc(Cl)cc1)C(=O)CSc1ccccc1`, the inhibition was 9.76%. Turning to `Cc1ccc(S(=O)(=O)N(C)C)cc1NC(=O)c1ccc(-n2cncn2)c([N+](=O)[O-])c1`, the inhibition is -32.8%. On to `CC(=O)N1C[C@@H](CO)[C@@H](N(C)C(=O)c2ccco2)C[C@H]1c1ccccc1`, for which the inhibition was -3.63%. `CC(C)(C)NC(=O)NC(=O)COC(=O)C1(C)CC1(Cl)Cl` (stereo not given): the inhibition is -0.21%. As for `Cc1cc2oc3ccc(NCCC4CCCN4C)cc3c(=O)c2cc1C` (stereo not given), the inhibition was -13.5%. On to `CC12CN(Cc3ccccc3)CC(C)(CN(Cc3ccccc3)C1)C2=NO`, for which the inhibition is -7.09%.

As to `O=C(CN1C(=O)C2C3C=CC(C3)C2C1=O)Nc1nc(-c2ccccn2)cs1` (stereo not given), the inhibition was 2.72%. Regarding `O/N=C(\C[n+]1ccccc1)c1ccc(Br)cc1`, the inhibition is 6.16%. As for `O=C(Nc1c(Cl)c(C2CC2)nn1-c1ccccc1)C(Cl)(Cl)Cl`, the inhibition is 1.29%. `O=C(/C=C/c1cccc([N+](=O)[O-])c1)OCC(=O)N1CCOCC1`: the inhibition was -2.76%.

With `Nc1nc2c(Br)ccc(Br)c2cc1C(=O)NCCc1ccccc1`, the inhibition is 6.33%.

With `CCC(C)NC(=O)c1nn(C)c(=O)c2ccccc12` (stereo not given), the inhibition is -2.76%.

Regarding `NC(=O)C1CCN(C(=O)c2ccc3c(=O)n(Cc4cccc(Br)c4)c(=S)[nH]c3c2)CC1`, the inhibition was 9.5%. Regarding `CCN(CC)c1ccc(S(=O)(=O)N2CCOCC2)cc1NC(=O)CSc1cccc[n+]1[O-]`, the inhibition is -5.4%. Regarding `Cc1[nH]n(-c2ccccc2)c(=O)c1/C=N/NC(=O)c1ccoc1C`, the inhibition was 43.4% (active). Consider `CC(C)n1c(=S)[nH]c2cc(C(F)(F)F)ccc21`, for which the inhibition was -2.04%.

Consider `Cc1cc2cc(CNC(=O)c3cccs3)ccc2[nH]1`, for which the inhibition is 7.85%.

Regarding `O=C(N/C(=C\c1ccc(F)cc1)C(=O)N1CCCCCC1)c1ccccc1`, the inhibition was -7.9%.

For the compound `C=CCOc1cccc(C2C(C(=O)c3ccc(C)o3)=C(O)C(=O)N2CCN2CCOCC2)c1` (stereo not given), the inhibition was -10.8%. Turning to `COc1cc(C)c(Cl)cc1S(=O)(=O)n1ccnc1`, the inhibition was -3.46%. Turning to `Cc1ccc(CC(=O)Nc2ccc(S(=O)(=O)N3CCOCC3)cc2)cc1C`, the inhibition was 10.2%.

Take `COc1cc(-n2c(=S)[nH]c3ccc(C)cc3c2=O)c(Cl)cc1Cl`: the inhibition is 41% (active). The same measure for `COc1ccc(C(=O)Cn2nnc(-c3ccc(N4CCOCC4)cc3)n2)cc1OC`: 2.45%; for `Cc1ccc(C)c2[nH]c(=O)c(CCNC(=O)c3cccs3)cc12`: 1.05%. On to `CCOc1ccc(CCNC(=O)C2CCN(c3ccc(N4CCOCC4)nn3)CC2)cc1OCC`, for which the inhibition was -16.1%. The figure for `CC(C)N(Cc1nc(-c2ccc3c(c2)OCO3)no1)CC1CCC(=O)N1` (stereo not given) is 7.11%.

For `O=C(c1ccco1)N1CCN(CC(=O)N(C2CCCCC2)C2CCS(=O)(=O)C2)CC1` (stereo not given), the inhibition was 7.46%. For the compound `CCOC(=O)c1c(C)oc2cc(Br)c(OCC(N)=O)cc12`, the inhibition is -4.57%.

For the compound `CCOC(=O)N1CCN(C(=O)c2ccccc2N(Cc2ccccc2)S(=O)(=O)c2ccc(OC)cc2)CC1`, the inhibition was 9.59%. As to `N#Cc1ccc(OCC(=O)Nc2nc(-c3ccccn3)cs2)cc1`, the inhibition was 32.4% (active). The same measure for `CCC(=O)N1c2ccccc2NC2=C(C(=O)CCC2)C1c1ccco1` (stereo not given): -1.24%; for `C#CCSc1nnc(-c2sc3ccccc3c2Cl)o1`: 3.9%; for `Cc1cc(C(=O)NN=C/C=C/c2ccco2)n[nH]1`: -15.4%. The same measure for `Cn1cccc1C1(C(F)(F)F)NCCNC1=O` (stereo not given): -0.11%. The same measure for `CNC(=O)C1CN(C(=O)c2cccc(S(=O)(=O)N3CCc4ccccc43)c2)c2ccccc2O1` (stereo not given): 4.01%; for `CCOC(=O)C1CCN(C(=O)COc2cc(C)c(Br)c(C)c2)CC1`: 0.57%; for `O=C(NC(Nc1nc2ccc([N+](=O)[O-])cc2s1)(C(F)(F)F)C(F)(F)F)c1ccccc1`: 43.8% (active). Turning to `COCC1CCN(C(=O)C2CCC(=O)N(Cc3cccc(C(F)(F)F)c3)C2)CC1` (stereo not given), the inhibition is 9.85%. As for `CC(=O)N1CCCc2cc(S(=O)(=O)N3CCCC(C(=O)NCc4ccc(Cl)cc4)C3)ccc21` (stereo not given), the inhibition is 29.3% (active). With `C=CCn1c(SCC(=O)c2c(N)n(C)c(=O)n(C)c2=O)nc2sc(CC)cc2c1=O`, the inhibition is 2.42%. The figure for `O=C(Nc1ccccc1Cl)/C(Cl)=C(\Cl)S(=O)c1ccccc1` (stereo not given) is 93.7% (active); for `C=C(C)c1cccc(C(C)(C)NC(=O)NCCN(CC)CC)c1` it is -1.16%. For `CCc1c(C)nc2cc(-c3cccs3)[nH]n2c1=O`, the inhibition was 37.9% (active).

`CCc1ccc(OCC(=O)N(Cc2ccccc2)C2CCS(=O)(=O)C2)cc1` (stereo not given): the inhibition was 7.58%. For `Cc1cccc(NC(=O)Cn2c(=O)n(Cc3ccccc3)c(=O)c3c(C)c(C)sc32)c1`, the inhibition was 4.63%.
